Results filed as inconclusive are left out. Activity calls are given as the source filed them. Rule for the calls: active = hit-call score of the fitted dose curve at least 0.9, where 1 is the maximum; inconclusive = response in the unintended direction; inactive = score below 0.9.

A word on the AC50: it is the concentration at which the activity in the assay is half-maximal.

Chain of human Retinoid X Receptor beta (RXRb) Agonism, RXRB (gene 6257) (P28702 whole entry, looked up): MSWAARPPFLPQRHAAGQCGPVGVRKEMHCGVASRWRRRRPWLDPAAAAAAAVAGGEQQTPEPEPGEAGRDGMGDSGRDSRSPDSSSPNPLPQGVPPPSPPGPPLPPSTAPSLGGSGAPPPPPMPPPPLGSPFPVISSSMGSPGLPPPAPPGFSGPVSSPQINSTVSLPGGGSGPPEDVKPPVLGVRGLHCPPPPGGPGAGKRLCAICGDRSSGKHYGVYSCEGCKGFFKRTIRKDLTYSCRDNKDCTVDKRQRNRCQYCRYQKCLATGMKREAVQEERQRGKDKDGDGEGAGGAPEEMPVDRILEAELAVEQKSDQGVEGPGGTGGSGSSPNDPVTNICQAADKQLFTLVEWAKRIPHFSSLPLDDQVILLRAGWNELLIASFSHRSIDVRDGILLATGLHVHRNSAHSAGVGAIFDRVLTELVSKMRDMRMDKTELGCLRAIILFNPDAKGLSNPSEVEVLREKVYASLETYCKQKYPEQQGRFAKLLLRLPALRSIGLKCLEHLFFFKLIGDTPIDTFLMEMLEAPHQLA

The assay has as its target human Retinoid X Receptor beta (RXRb) Agonism, RXRB (gene 6257) (UniProt P28702). Put plainly: ERF_TW_NR_COA_hRXRB: Eurofins (ERF) Nuclear Receptor (NR) Functional Coactivator Assay for human Retinoid X Receptor beta (RXRb) Agonism. The protocol:
ERF_TW_NR_COA_hRXRB is a biochemical, single-readout assay that uses extracted gene-proteins in a cell-free assay. Measurements were taken 0.5 hours after chemical dosing in a 96-well plate. See RXRbeta Human Retinoid X NHR Functional Agonist Coactivator Assay, Panlabs.ERF_TW_NR_COA_hRXRB is an assay component calculated from the ERF_TW_NR_COA_hRXRB assay. It is designed to measure FRET using a type of binding reporter as detected by fluorescence intensity of fluorobexarotene with fluorimetry technology.Data from the assay component ERF_TW_NR_COA_hRXRB was analyzed at the assay endpoint, ERF_TW_NR_COA_hRXRB, in the positive analysis fitting direction relative to DMSO as the negative control and baseline of activity. Using a type of binding reporter, gain-of-signal activity can be used to understand changes in binding as they relate to gene RXRB. To generalize the intended target to other relatable targets, this assay endpoint is annotated to the nuclear receptor intended target family, where the subfamily is non-steroidal.
Test compound and/or vehicle is incubated with the 2 nM retinoid X receptor beta (RXRbeta)-LBD and coactivator peptide for 30 minutes at RT. Determination of the amount of complex formed is read spectrofluorimetrically (excitation: 337 nm, emission: 520/490 nm). Test compound-induced increase fluorescence by 50 percent or more (>/=50%) relative to the 10 uM fluorobexarotene response indicates possible RXRbeta receptor agonist activity.
In the case of `CC(=O)c1cc(C(C)(C)C)cc2c1CCC2(C)C`, the half-maximal activity concentration (AC50) is 14.5 µM (active).

For the compound `CCCc1c(OCCCOc2ccc(OCC(=O)O)cc2)ccc(C(C)=O)c1O`, the call was inactive.

On to `O=S(=O)(O)C(F)(F)C(F)(F)C(F)(F)C(F)(F)C(F)(F)C(F)(F)C(F)(F)C(F)(F)F`, for which the outcome was inactive.

For the compound `ClC1=C(Cl)[C@]2(Cl)[C@@H]3[C@@H]4C[C@@H]([C@H]5O[C@@H]45)[C@@H]3[C@@]1(Cl)C2(Cl)Cl`, the compound was called inactive.

Regarding `OCCCC(F)(F)C(F)(F)C(F)(F)C(F)(F)C(F)(F)C(F)(F)C(F)(F)F`, the compound was classed as inactive.

As for `CC1(C)CCC(C)(C)c2cc(C(=O)Nc3ccc(C(=O)O)cc3)ccc21`, the outcome was inactive.

As for `O=C(O)C(F)(F)C(F)(F)C(F)(F)C(F)(F)C(F)(F)C(F)(F)C(F)(F)C(F)(F)Cl`, the call was inactive.

As to `ClC1=C(Cl)[C@]2(Cl)[C@@H]3[C@H]4C[C@H]([C@@H]5O[C@H]45)[C@@H]3[C@@]1(Cl)C2(Cl)Cl`, the result was inactive.

For `O=C(O)C(F)(F)OC(F)(F)C(F)(F)OC(F)(F)C(F)(F)OC(F)(F)C(F)(F)C(F)(F)C(F)(F)F`, the call was inactive.

As for `Cc1ccc2cc3c(ccc4ccccc43)c3c2c1CC3`, the compound was called inactive.

With `O=C(O)C(F)(F)C(F)(F)C(F)(F)OC(F)(C(F)(F)F)C(F)(F)F`, the call was inactive.

In the case of `C/C(=C\c1ccc(C(=O)O)cc1)c1ccc2c(c1)C(C)(C)CCC2(C)C`, the compound was classed as inactive.

Consider `CN(c1nccc(=O)[nH]1)C1CCN(c2nc3ccccc3n2Cc2ccc(F)cc2)CC1`, for which the call was inactive.

These data come from PubChem BioAssay AID2284388 (EPA ToxCast).
